Measured values: PubChem BioAssay AID1159580 (chemical genetic matrix, 2015)
In all, about 5,500 compounds went through this assay and about 2,000 (36%) were called active. Another 18% or so got no clear call; they are omitted. No stated cut-off is given here; in the data, active means normalized growth mostly below about 0.91 (no sharp cut-off); inconclusive means no clear call, values can overlap the other calls; inactive means mostly above about 0.92. The list shows a part of the results.

Experiment: chemical genetic growth profiling, strain panel (AID 1159580);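 further: tested at 20 µM; growth read once vehicle control cultures reached saturation at 30 °C; 1 = growth at the plate median or of vehicle wells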
Settings: growth OD

Measured: normalized growth

CCN(CC)CCOc1ccc2c(c1)C(=O)c1cc(OCCN(CC)CC)ccc1-2
inactive: S. cerevisiae deletion strains, locus YJR075W, strain HOC1, stronger effect = lower value 0.998 | S. cerevisiae deletion strains, locus YKL009W, strain mrt4, stronger effect = lower value 0.973 | S. cerevisiae deletion strains, locus YKL068W, stronger effect = lower value 0.975 | S. cerevisiae deletion strains, locus YKL085W, strain MDH1 (second series), stronger effect = lower value 1.02 | S. cerevisiae deletion strains, locus YKL085W, strain MDH1, stronger effect = lower value 1.02 | S. cerevisiae deletion strains, locus YKL160W, strain elf1, stronger effect = lower value 0.96 | S. cerevisiae deletion strains, locus YKL190W, strain CNB1, stronger effect = lower value 0.991 | S. cerevisiae deletion strains, locus YKR001C, strain vps1, stronger effect = lower value 0.986 | S. cerevisiae deletion strains, locus YKR026C, strain gcn3, stronger effect = lower value 0.98 | S. cerevisiae deletion strains, locus YKR091W, strain srl3, stronger effect = lower value 0.982 | S. cerevisiae deletion strains, locus YLL001W, strain dnm1, stronger effect = lower value 1.01 | S. cerevisiae deletion strains, locus YLL026W, stronger effect = lower value 0.992 | S. cerevisiae deletion strains, locus YLL041C, strain sdh2, stronger effect = lower value 0.998 | S. cerevisiae deletion strains, locus YLR027C, strain aat2, stronger effect = lower value 0.996 | S. cerevisiae deletion strains, locus YLR039C, strain RIC1, stronger effect = lower value 0.963 | S. cerevisiae deletion strains, locus YLR058C, strain SHM2, stronger effect = lower value 0.994 | S. cerevisiae deletion strains, locus YLR102C, strain apc9, stronger effect = lower value 0.975 | S. cerevisiae deletion strains, locus YLR113W, strain HOG1, stronger effect = lower value 0.988 | S. cerevisiae deletion strains, locus YLR221C, strain rsa3, stronger effect = lower value 0.993 | S. cerevisiae deletion strains, locus YLR258W, strain gsy2, stronger effect = lower value 0.979 | S. cerevisiae deletion strains, locus YLR262C, strain YPT6 (second series), stronger effect = lower value 1.05 | S. cerevisiae deletion strains, locus YLR262C, strain YPT6, stronger effect = lower value 0.96 | S. cerevisiae deletion strains, locus YLR268W, strain sec22, stronger effect = lower value 0.984 | S. cerevisiae deletion strains, locus YLR320W, strain mms22, stronger effect = lower value 0.995 | S. cerevisiae deletion strains, locus YLR330W, strain CHS5, stronger effect = lower value 0.988 | S. cerevisiae deletion strains, locus YLR342W, strain FKS1 (second series), stronger effect = lower value 1.01 | S. cerevisiae deletion strains, locus YLR342W, strain FKS1, stronger effect = lower value 0.981 | S. cerevisiae deletion strains, locus YLR357W, strain rsc2, stronger effect = lower value 0.963 | S. cerevisiae deletion strains, locus YLR370C, strain arc18, stronger effect = lower value 0.987 | S. cerevisiae deletion strains, locus YLR371W, strain rom2, stronger effect = lower value 0.961 | S. cerevisiae deletion strains, locus YLR384C, strain iki3, stronger effect = lower value 0.984 | S. cerevisiae deletion strains, locus YLR418C, strain cdc73, stronger effect = lower value 1.06 | S. cerevisiae deletion strains, locus YML016C, strain PPZ1, stronger effect = lower value 0.995 | S. cerevisiae deletion strains, locus YML032C, strain rad52, stronger effect = lower value 0.968 | S. cerevisiae deletion strains, locus YML120C, strain ndi1, stronger effect = lower value 0.985 | S. cerevisiae deletion strains, locus YML124C, strain tub3, stronger effect = lower value 0.987 | S. cerevisiae deletion strains, locus YMR058W, strain fet3, stronger effect = lower value 0.994 | S. cerevisiae deletion strains, locus YMR078C, strain ctf18, stronger effect = lower value 0.978 | S. cerevisiae deletion strains, locus YMR125W, strain sto1, stronger effect = lower value 0.978 | S. cerevisiae deletion strains, locus YMR129W, stronger effect = lower value 0.982 | S. cerevisiae deletion strains, locus YMR205C, strain PFK2, stronger effect = lower value 0.969 | S. cerevisiae deletion strains, locus YMR223W, strain ubp8, stronger effect = lower value 0.982 | S. cerevisiae deletion strains, locus YMR231W, strain pep5, stronger effect = lower value 0.99 | S. cerevisiae deletion strains, locus YMR263W, strain SAP30, stronger effect = lower value 1 | S. cerevisiae deletion strains, locus YMR307W, strain GAS1, stronger effect = lower value 1.09 | S. cerevisiae deletion strains, locus YNL067W, strain RPL9B, stronger effect = lower value 0.999 | S. cerevisiae deletion strains, locus YNL071W, strain lat1, stronger effect = lower value 0.988 | S. cerevisiae deletion strains, locus YNL128W, strain TEP1, stronger effect = lower value 0.987 | S. cerevisiae deletion strains, locus YNL153C, strain GIM3, stronger effect = lower value 1.01 | S. cerevisiae deletion strains, locus YNL183C, strain NPR1, stronger effect = lower value 0.939 | S. cerevisiae deletion strains, locus YNL209W, strain ssb2, stronger effect = lower value 0.976 | S. cerevisiae deletion strains, locus YNL233W, strain BNI4, stronger effect = lower value 1.02 | S. cerevisiae deletion strains, locus YNL248C, strain rpa49, stronger effect = lower value 0.98 | S. cerevisiae deletion strains, locus YNL250W, strain rad50, stronger effect = lower value 0.983 | S. cerevisiae deletion strains, locus YNL271C, strain bni1, stronger effect = lower value 0.993 | S. cerevisiae deletion strains, locus YNL298W, strain CLA4, stronger effect = lower value 0.971 | S. cerevisiae deletion strains, locus YNL307C, strain MCK1, stronger effect = lower value 0.975 | S. cerevisiae deletion strains, locus YNL322C, strain KRE1 (second series), stronger effect = lower value 0.96 | S. cerevisiae deletion strains, locus YNL322C, strain KRE1, stronger effect = lower value 0.983 | S. cerevisiae deletion strains, locus YNR049C, strain mso1, stronger effect = lower value 0.968 | S. cerevisiae deletion strains, locus YNR052C, strain pop2, stronger effect = lower value 0.975 | S. cerevisiae deletion strains, locus YOL006C, strain TOP1, stronger effect = lower value 1.02 | S. cerevisiae deletion strains, locus YOL012C, strain htz1 0.871 | S. cerevisiae deletion strains, locus YOL147C, strain pex11, stronger effect = lower value 0.992 | S. cerevisiae deletion strains, locus YOR001W, strain rrp6, stronger effect = lower value 0.988 | S. cerevisiae deletion strains, locus YOR061W, strain CKA2, stronger effect = lower value 0.994 | S. cerevisiae deletion strains, locus YOR069W, strain VPS5, stronger effect = lower value 0.996 | S. cerevisiae deletion strains, locus YOR070C, strain gyp1, stronger effect = lower value 0.989 | S. cerevisiae deletion strains, locus YOR080W, strain dia2, stronger effect = lower value 0.983 | S. cerevisiae deletion strains, locus YOR083W, strain WHI5, stronger effect = lower value 0.968 | S. cerevisiae deletion strains, locus YOR106W, strain vam3, stronger effect = lower value 0.944 | S. cerevisiae deletion strains, locus YOR136W, strain idh2, stronger effect = lower value 0.985 | S. cerevisiae deletion strains, locus YOR144C, strain elg1, stronger effect = lower value 0.97 | S. cerevisiae deletion strains, locus YOR184W, strain ser1, stronger effect = lower value 0.976 | S. cerevisiae deletion strains, locus YOR231W, strain MKK1, stronger effect = lower value 0.985 | S. cerevisiae deletion strains, locus YOR265W, strain rbl2, stronger effect = lower value 0.976 | S. cerevisiae deletion strains, locus YOR270C, strain vph1, stronger effect = lower value 1.07 | S. cerevisiae deletion strains, locus YOR290C, strain snf2, stronger effect = lower value 0.964 | S. cerevisiae deletion strains, locus YOR316C, strain cot1, stronger effect = lower value 0.995 | S. cerevisiae deletion strains, locus YPL051W, strain arl3, stronger effect = lower value 0.97 | S. cerevisiae deletion strains, locus YPL055C, strain LGE1, stronger effect = lower value 1.02 | S. cerevisiae deletion strains, locus YPL078C, strain atp4, stronger effect = lower value 0.981 | S. cerevisiae deletion strains, locus YPL106C, strain sse1, stronger effect = lower value 0.979 | S. cerevisiae deletion strains, locus YPL240C, strain hsp82, stronger effect = lower value 0.996 | S. cerevisiae deletion strains, locus YPL241C, strain CIN2, stronger effect = lower value 0.971 | S. cerevisiae deletion strains, locus YPL256C, strain CLN2, stronger effect = lower value 0.979 | S. cerevisiae deletion strains, locus YPR119W, strain clb2, stronger effect = lower value 0.988 | S. cerevisiae deletion strains, locus YPR141C, strain kar3, stronger effect = lower value 0.989 | S. cerevisiae deletion strains, locus YPR163C, strain tif3, stronger effect = lower value 0.97 | S. cerevisiae deletion strains, locus YPR167C, strain met16, stronger effect = lower value 1 | S. cerevisiae deletion strains, strain wtn01, stronger effect = lower value 0.993 | S. cerevisiae strains, strain wild type, stronger effect = lower value 0.995
